From PubChem BioAssay (NCI)
The panel holds about 83,000 compounds, 20% with a hit somewhere; the sample as a whole holds those more often.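 Cells were grown in 96-well plates and exposed to the test compound at a single concentration for 48 hours; results are reported as percent growth, with values below 10 considered active.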 Activity calls are given as the source filed them.

Assays:
Test in all cases: NCI-60 one-dose screen, 48 h (100 = growth as untreated, 0 = no growth, -100 = all killed)
Settings in all cases: 10 µM
NCI-H23 lung = tested on: NCI-H23 lung
NCI-H226 lung = tested on: NCI-H226 lung
NCI-H322M lung = tested on: NCI-H322M lung
HOP-62 NSCLC = tested on: HOP-62 NSCLC
NCI-H460 lung = tested on: NCI-H460 lung
HOP-92 NSCLC = tested on: HOP-92 NSCLC
NCI-H522 lung = tested on: NCI-H522 lung
A549/ATCC NSCLC = tested on: A549/ATCC NSCLC
786-0 renal = tested on: 786-0 renal
COLO 205 colon = tested on: COLO 205 colon
DU-145 prostate = tested on: DU-145 prostate
K-562 leukemia = tested on: K-562 leukemia
MALME-3M melanoma = tested on: MALME-3M melanoma
MDA-MB-231 breast = tested on: MDA-MB-231 breast
RXF 393 renal = tested on: RXF 393 renal
SF-268 CNS = tested on: SF-268 CNS
SF-295 CNS = tested on: SF-295 CNS
SF-539 CNS = tested on: SF-539 CNS
UACC-257 melanoma = tested on: UACC-257 melanoma
M14 melanoma = tested on: M14 melanoma

Row | Compound | growth (NCI-H23 lung) | growth (NCI-H226 lung) | growth (NCI-H322M lung) | growth (HOP-62 NSCLC) | growth (NCI-H460 lung) | growth (HOP-92 NSCLC) | growth (NCI-H522 lung) | growth (A549/ATCC NSCLC) | growth (786-0 renal) | growth (COLO 205 colon) | growth (DU-145 prostate) | growth (K-562 leukemia) | growth (MALME-3M melanoma) | growth (MDA-MB-231 breast) | growth (RXF 393 renal) | growth (SF-268 CNS) | growth (SF-295 CNS) | growth (SF-539 CNS) | growth (UACC-257 melanoma) | growth (M14 melanoma)
1 | CCCNC(=O)c1ccc(S(N)(=O)=O)cc1 | 118% (inactive) | 108% (inactive) | 121% (inactive) | 82.8% (inactive) | 108% (inactive) | 88.9% (inactive) | 115% (inactive) | 112% (inactive) | 75.4% (inactive) | 132% (inactive) | 109% (inactive) | 107% (inactive) | 113% (inactive) | 101% (inactive) | 107% (inactive) | 103% (inactive) | 127% (inactive) | 97.8% (inactive) | 110% (inactive) | 
2 | CCN(CC)c1ccc2nc3ccc(=[N+](CC)CC)cc-3oc2c1 | -46.2% (active) | -46.9% (active) | 10.7% (inactive) | 1.25% (active) | 6.72% (active) | 15.7% (inactive) | -29.6% (active) | 18.5% (inactive) | 34.9% (inactive) | -69.9% (active) | 37.6% (inactive) | 21% (inactive) | -48.6% (active) | -12.1% (active) | 53.1% (inactive) | 13.9% (inactive) | 1.09% (active) | 21.2% (inactive) | -55.8% (active) | -34.1% (active)
3 | C/C(=C\c1cc(Cl)ccc1OCC(=O)O)[N+](=O)[O-] | 96.2% (inactive) | 108% (inactive) | 118% (inactive) | 103% (inactive) | 123% (inactive) | 101% (inactive) | 75.6% (inactive) | 92% (inactive) | 117% (inactive) | 115% (inactive) | 108% (inactive) | 105% (inactive) | 127% (inactive) | 123% (inactive) | 134% (inactive) | 103% (inactive) | 108% (inactive) | 109% (inactive) | 102% (inactive) | 103% (inactive)
4 | CCOC(=O)CCCS(C)(=O)=O | 98.6% (inactive) | 109% (inactive) | 120% (inactive) | 102% (inactive) | 110% (inactive) | 87% (inactive) | 109% (inactive) | 109% (inactive) | 110% (inactive) | 110% (inactive) | 117% (inactive) | 113% (inactive) | 105% (inactive) | 99% (inactive) | 113% (inactive) | 108% (inactive) | 117% (inactive) | 97.7% (inactive) | 108% (inactive) | 
5 | CCN1C(=O)/C(=C/C=C/N(C)c2ccccc2)SC1=S | 92.9% (inactive) | 66.4% (inactive) | 94.6% (inactive) | 36.2% (inactive) | 94.7% (inactive) | 103% (inactive) | 60.9% (inactive) | 82.8% (inactive) | 79.8% (inactive) | 104% (inactive) | 88.8% (inactive) | 79.1% (inactive) | 86.4% (inactive) | 94.2% (inactive) | 90.3% (inactive) | 65.7% (inactive) | 54.8% (inactive) | 92.3% (inactive) | 97.7% (inactive) | 101% (inactive)
6 | Nc1nc2c(c(-c3nc(N)nc4c3CCc3ccccc3-4)n1)CCc1ccccc1-2 | 97.4% (inactive) | 89.9% (inactive) | 115% (inactive) | 91.4% (inactive) | 117% (inactive) | 95.1% (inactive) | 99.1% (inactive) | 106% (inactive) | 110% (inactive) | 116% (inactive) | 107% (inactive) | 99.2% (inactive) | 85.3% (inactive) |  | 115% (inactive) | 103% (inactive) | 99.5% (inactive) | 93.1% (inactive) | 109% (inactive) | 105% (inactive)
7 | CCS(=O)(=O)CCCl | 101% (inactive) | 114% (inactive) | 97.1% (inactive) | 105% (inactive) | 109% (inactive) | 92.3% (inactive) | 90% (inactive) | 97.4% (inactive) | 105% (inactive) | 126% (inactive) | 96.8% (inactive) | 93% (inactive) | 93.3% (inactive) |  | 105% (inactive) | 106% (inactive) | 102% (inactive) | 104% (inactive) | 94.5% (inactive) | 94.4% (inactive)
8 | CC(=O)Cc1cc(-c2cc(CC(C)=O)[nH]n2)n[nH]1 | 102% (inactive) | 99.3% (inactive) | 96.2% (inactive) | 95.1% (inactive) | 105% (inactive) | 104% (inactive) | 95.8% (inactive) | 102% (inactive) | 103% (inactive) | 110% (inactive) | 107% (inactive) | 99.5% (inactive) | 94.6% (inactive) |  | 103% (inactive) | 98.5% (inactive) | 94.7% (inactive) | 98% (inactive) | 93% (inactive) | 99.5% (inactive)
9 | Cc1ccc(N)cc1[N+](=O)[O-] | 97.1% (inactive) | 114% (inactive) | 129% (inactive) | 99.5% (inactive) | 109% (inactive) | 90% (inactive) | 94.5% (inactive) | 100% (inactive) | 108% (inactive) | 110% (inactive) | 115% (inactive) | 108% (inactive) |  | 122% (inactive) | 114% (inactive) | 114% (inactive) | 105% (inactive) | 113% (inactive) | 98.7% (inactive) | 99.8% (inactive)
10 | CC(C)COC(=O)COC(=O)OCCOCCOC(=O)OCC(=O)OCC(C)C | 100% (inactive) | 100% (inactive) | 118% (inactive) | 98.1% (inactive) | 114% (inactive) | 95.7% (inactive) | 95.9% (inactive) | 109% (inactive) | 103% (inactive) | 117% (inactive) | 95.3% (inactive) |  | 104% (inactive) | 113% (inactive) | 103% (inactive) | 93.5% (inactive) | 115% (inactive) | 80.5% (inactive) | 103% (inactive) | 
11 | CCCCCCCCCCCCCC(=O)Oc1ccc[nH]c1=O | 105% (inactive) | 92.7% (inactive) | 87% (inactive) | 94.1% (inactive) | 105% (inactive) | 84.9% (inactive) | 90.7% (inactive) | 89.4% (inactive) | 89.7% (inactive) | 112% (inactive) | 103% (inactive) | 90% (inactive) | 95.2% (inactive) |  | 113% (inactive) |  | 97.1% (inactive) | 99% (inactive) | 84.3% (inactive) | 101% (inactive)
12 | CC(C)CCCC(=O)O | 106% (inactive) | 101% (inactive) | 93.4% (inactive) | 102% (inactive) | 102% (inactive) | 73.9% (inactive) | 103% (inactive) | 105% (inactive) | 116% (inactive) | 112% (inactive) | 111% (inactive) | 135% (inactive) | 98.5% (inactive) | 123% (inactive) | 93% (inactive) | 106% (inactive) |  | 98.5% (inactive) | 117% (inactive) | 119% (inactive)
13 | CC(=O)OCC1OC(OC2=C(CC=C(C)C)C(=O)c3ccccc3C2=O)C(OC(C)=O)C(OC(C)=O)C1OC(C)=O (stereo not given) | 23.3% (inactive) | 57.1% (inactive) | 77.5% (inactive) | 94.5% (inactive) | 34.6% (inactive) | -3.11% (active) | 22.3% (inactive) | 79.5% (inactive) | 88.9% (inactive) | 66% (inactive) | 57.1% (inactive) | -47.4% (active) | -36.2% (active) | 6.41% (active) | 61.1% (inactive) | 22.7% (inactive) | 63.4% (inactive) |  | 20.6% (inactive) | 46.8% (inactive)
14 | Cc1cc(NC(=O)CSCC(=O)O)no1 | 102% (inactive) | 110% (inactive) | 96.7% (inactive) | 96.3% (inactive) | 110% (inactive) | 107% (inactive) | 101% (inactive) | 97.2% (inactive) | 103% (inactive) | 110% (inactive) | 112% (inactive) | 117% (inactive) | 96.8% (inactive) |  | 103% (inactive) | 114% (inactive) | 94.2% (inactive) | 96.4% (inactive) | 95.4% (inactive) | 99.6% (inactive)
15 | COc1ccccc1C1OC2=Nc3cc(C)c(C)cc3NC2C1=O (stereo not given) | 79% (inactive) | 21.7% (inactive) | 80.3% (inactive) | 47.9% (inactive) | 14.1% (inactive) | 67.7% (inactive) | 91% (inactive) | 67.6% (inactive) | 14% (inactive) | 79.1% (inactive) | 88% (inactive) | 97.7% (inactive) | 80.2% (inactive) |  | 78.3% (inactive) |  | 74.8% (inactive) | 91% (inactive) | 104% (inactive) | 84.2% (inactive)
16 | C#CCSc1nnnn1-c1ccc(Br)c(C)c1 | 89.7% (inactive) | 74.6% (inactive) | 107% (inactive) | 102% (inactive) | 97% (inactive) | 69.9% (inactive) | 71.1% (inactive) | 92.8% (inactive) | 89.1% (inactive) | 135% (inactive) | 107% (inactive) | 86.3% (inactive) | 112% (inactive) | 98.4% (inactive) | 68.3% (inactive) | 99.2% (inactive) | 103% (inactive) | 89% (inactive) | 83.5% (inactive) | 94.8% (inactive)
